The record followed here is PubChem BioAssay (EPA / NIEHS).

Inconclusive results are not listed. The source made the active and inactive calls. The calls were made as follows: active = hit-call score of the fitted dose curve at least 0.9, where 1 is the maximum; inconclusive = response in the unintended direction; inactive = score below 0.9.

One may read the AC50 as the midpoint of the concentration-response curve, whichever way the signal moves.

Sequence of human Vitamin D Receptor (VDR), VDR (gene 7421) (P11473 whole entry, looked up, the tested form may be a part): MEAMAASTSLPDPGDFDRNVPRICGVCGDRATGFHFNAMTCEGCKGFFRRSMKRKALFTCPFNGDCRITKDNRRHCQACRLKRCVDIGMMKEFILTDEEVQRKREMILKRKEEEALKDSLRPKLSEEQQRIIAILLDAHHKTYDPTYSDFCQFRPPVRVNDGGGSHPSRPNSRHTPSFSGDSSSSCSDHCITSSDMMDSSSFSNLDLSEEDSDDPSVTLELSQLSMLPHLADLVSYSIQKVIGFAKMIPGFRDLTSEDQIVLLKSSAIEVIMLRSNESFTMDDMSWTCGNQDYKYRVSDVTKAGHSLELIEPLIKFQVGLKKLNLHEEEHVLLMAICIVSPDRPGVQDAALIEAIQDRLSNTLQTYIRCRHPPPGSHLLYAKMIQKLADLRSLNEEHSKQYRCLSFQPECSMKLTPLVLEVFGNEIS

The assay concerns the target human Vitamin D Receptor (VDR), VDR (gene 7421) (UniProt P11473). Description: ATG_VDR_TRANS: Attagene TRANS-FACTORIAL HepG2 Assay for human Vitamin D Receptor (VDR) (AID 2283022). An outline of the steps:
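Transactivation by an exogenous VDR-Gal4 chimera in transiently transfected HepG2 cells was measured as reporter transcript level 24 hours after chemical treatment. RT-PCR products were analysed by capillary electrophoresis and fitted in the positive direction relative to DMSO.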
Regarding `C=Cc1ccncc1`, the compound was called inactive.
Same read-out and setting: under `Nc1ccc2cc(S(=O)(=O)O)cc(O)c2c1N=Nc1ccccc1C(F)(F)F` stands “inactive”; under `CCCC(=O)C(CC)Sc1ccoc1C` (centres undefined), “inactive”; under `Nc1ccc(Cl)c([N+](=O)[O-])c1`, “inactive”.
Same read-out and setting: under `COS(=O)(=O)O` stands “inactive”.
Take `Nc1c(Cl)cc(Cl)cc1[N+](=O)[O-]`: the outcome was inactive.
Consider `O=C(c1ccccc1)C(O)c1ccccc1` (centres undefined), for which the result was inactive.
The same measure, in the same setting: the same measure for `O=C(CC(=O)c1ccccc1)c1ccccc1`: “inactive”.
Still for that read-out and setting: the same measure for `CCCCCCCCCCCC(=O)OCC(O)CO` (centres undefined): “inactive”; for `CC(C)=CCCC(C)CCOC=O` (centres undefined): “inactive”; for `C=C(C)C(=O)OCCOC1CC2CC1C1C=CCC21` (centres undefined): “inactive”.
The same measure, in the same setting: under `CC1(C)O[C@@H]2C[C@H]3[C@@H]4CCC5=CC(=O)C=C[C@]5(C)[C@@]4(F)[C@@H](O)C[C@]3(C)[C@]2(C(=O)CO)O1` stands “inactive”; under `COC(=O)Nc1ccc(Cl)c(Cl)c1`, “inactive”; under `COCCOCCOCCO`, “inactive”.
Turning to `CCCC[O][Al]([O]CCCC)[O]CCCC`, the compound was classed as inactive.
The same measure, in the same setting: the same measure for `CCCN(CCC)S(=O)(=O)c1ccc(C(=O)O)cc1`: “inactive”.
Turning to `COc1ccc(CCC(C)=O)cc1`, the call was inactive.
As to `CCN(CCN)c1cccc(C)c1`, the outcome was inactive.
Still for that read-out and setting: the same measure for `CC(C)OCCO`: “inactive”; for `O=C(Nc1ccc2c(c1)Cc1ccccc1-2)C(F)(F)F`: “inactive”.
`C[C@H]1C[C@@H](O)CC(C)(C)C1`: the call was inactive.
`CCCOC(=O)c1c(Cl)c(Cl)c(Cl)c(Cl)c1C(=O)OCCC`: the result was inactive.
Still for that read-out and setting: under `CCCCC1CCC(O)CC1` (centres undefined) stands “inactive”; under `Cc1c(C2(c3cc(Br)c(O)c(Br)c3C)OS(=O)(=O)c3ccccc32)cc(Br)c(O)c1Br`, “inactive”.
Same read-out and setting: the same measure for `ClC(c1ccccc1)(c1ccccc1)c1ccccc1`: “inactive”.
On the same count and under the same terms, under `CCc1ccc(O)cc1` stands “inactive”; under `CCC(Cl)C(Cl)C(Cl)CC(Cl)C(Cl)C(C)Cl` (centres undefined), “inactive”; under `CSc1c(Cl)c(Cl)c(Cl)c(Cl)c1Cl`, “inactive”.
On to `[Cl][Au]([Cl])[Cl]`, for which the outcome was inactive.
Same read-out and setting: under `COc1cc([C@@H]2c3cc4c(cc3[C@@H](O[C@@H]3O[C@@H]5CO[C@@H](C)O[C@H]5[C@H](O)[C@H]3O)[C@H]3COC(=O)[C@H]23)OCO4)cc(OC)c1O` stands “inactive”; under `CCCCCCCCC=CCCCCCCCC1=NCCN1CCO`, “inactive”.
As for `O=C(CS)OCCOC(=O)CS`, the compound was classed as inactive.
On to `C=C1CC[C@H](O)C/C1=C/C=C1\CCC[C@]2(C)[C@@H]([C@H](C)/C=C/[C@H](C)C(C)C)CC[C@@H]12`, for which the AC50 is 3.98 µM (active).
As to `C[Si]1(C)O[Si](C)(C)O[Si](C)(C)O1`, the compound was called inactive.
Same read-out and setting: the same measure for `CCC1(c2ccccc2)C(=O)NCNC1=O`: “inactive”.
Still for that read-out and setting: under `Cc1cccc(Nc2ccccc2)c1` stands “inactive”.
On the same count and under the same terms, under `CC(=O)O[C@@H]1C[C@@H]2CC[C@@]1(C)C2(C)C` stands “inactive”; under `CC(C)=CCCC(C)CC(=O)O` (centres undefined), “inactive”; under `CCCCCCCCCCCCCCN(CCO)CCO`, “inactive”.
